Outcome data for 14 compounds are collected here from PubChem BioAssay (NCATS).

Records with an inconclusive call do not appear. Activity calls are given as the source filed them. Calls come from the whole dose curve; as a rule, active = well fitted activation curve with a large enough effect; inconclusive = small, poorly fitted or top-dose-only effect, or effect the other way; inactive = flat fitted curve, though single readings scatter.

This assay can be described thus: qHTS Assay for Identification of Small Molecule Agonists for Thrombopoietin (TPO) Signaling Pathway (AID 917). The settings on record: TPO signaling pathway reporter cells, agonist qHTS, stimulated with TPO at its EC50; series mostly up to 38.5 µM. The protocol:
NIH Molecular Libraries Screening Centers Network [MLSCN]
NIH Chemical Genomics Center [NCGC]
The thrombopoietin (TPO) signaling pathway was assayed in murine Ba/F3 cells stably transfected with the human TPO receptor and a luciferase reporter gene controlled by the Glycoprotein IIb promoter (provided by Axxam). BaF3 cells are an IL-3-dependent pro B cell line that upon TPO stimulation, undergo cell division and induce the megakaryocyte marker, Glycoprotein IIb. The assay was screened at the EC50 of TPO (26 pM) to identify activators of the pathway.
NCGC Assay Protocol Summary:
Cells were maintained at 37 C and 5% CO2in RPMI with 10% fetal bovine serum, 0.5 ng/mL murine IL-3, 100U/ml penicillin and 100 ug/ml streptomycin. Prior to plating, cells were incubated overnight in medium without IL-3. Cells were plated at 250 cells/5uL/well into white solid 1536-well plates, 23 nL of compounds were delivered by a pin tool, and 1 uL of TPO (26 pM final concentration in IL-3 deficient medium) was added. Following 24 hrs of incubation at 37 C and 5% CO2, 4 uL of Steadylite detector mix (PerkinElmer) was added, the plates incubated at room temperature for 10 min and luminescence was measured for 10 s and 2X binning by a ViewLux detector (Perkin Elmer).
(In general: Quantitative high-throughput screening tests each substance at several concentrations.)
`CN1CCC[C@@H]1c1cccnc1`: the outcome was inactive. The entry for `COc1cc(-c2ccc(=O)[nH]n2)ccc1OC(F)F` is “inactive”. The entry for `CCCn1c(=O)[nH]c(=O)c2[nH]cnc21` is “inactive”. Regarding `N[C@@H](Cc1cnc[nH]1)C(=O)O`, the compound was classed as inactive. The value for `CN1[C@@H]2CC[C@H]1CC(OC(=O)c1c[nH]c3ccccc13)C2` (some centres undefined) was “inactive”; that for `O=C1CCC(c2ccc(-n3ccnc3)cc2)=NN1` was “inactive”. The entry for `C[C@@H]1C(=O)NC2=Nc3cccc(Cl)c3CN21` is “inactive”; for `O=C(O)c1cc2cc(Cc3cccnc3)ccc2o1` it is “inactive”; for `C[N+]1(CCCCC[N+]2(C)CCCC2)CCCC1` it is “inactive”. In the case of `Oc1cc(O)c2c(c1)O[C@H](c1ccc(O)c(O)c1)[C@H](O)C2`, the result was inactive.

As to `Nc1cc(Cl)c(NC2=NCCN2)c(Cl)c1`, the compound was called inactive.

Take `CC(C)NC[C@@H](O)COc1cccc2ccccc12`: the compound was called inactive.

Regarding `C[C@]12CC[C@@H]3c4ccc(O)cc4CC[C@H]3[C@@H]1CC[C@@H]2O`, the result was inactive.

As for `C1CCc2nnnn2CC1`, the result was inactive.
